KCNQ2 inh: blocks the rat KCNQ2 potassium channel. O88943. CHO-K1 KCNQ2, FluxOR thallium flux, 20 min; hits give low values. B-score at 10 µM. 310,000 compounds, 1.1% hits;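 active means fluorescence ratio B-score at most minus 3 library SDs, with starting brightness B-score within 2 library SDs, cut at about -5.5 in these data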
KCNQ2 pot: enhances the rat KCNQ2 potassium channel; O88943; CHO-K1 KCNQ2, FluxOR thallium flux fluorescence; hits give high values; B-score at 10 µM; 310,000 compounds, 0.54% hits; AID 2239;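 active means fluorescence ratio B-score at least 3 SD of library B-scores, with initial fluorescence B-score within 3 of them, cut at about 5.3 in these data; same plate scores as AID 2156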;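 further: B-score of peak minus minimum over baseline fluorescence ratio after K+ and Tl+ stimulus; positive B-score means potentiation of KCNQ2 with more thallium influx and brighter signal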
KCNQ2 block conf: rat KCNQ2 channel inhibition, confirmatory screen | KCNQ2-expressing cells, thallium flux; hits give low values | 1,000 compounds, 57% hits | shares compounds with KCNQ2 inh | AID 493025 | activity change, negative = inhibition, % at 10 µM;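 further: 0% = vehicle wells and values are ratio percent relative to vehicle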
KCNQ1 spec: selectivity of KCNQ2 inhibitors against human KCNQ1; shares compounds with KCNQ2 inh; KCNQ1-expressing cells, FluxOR thallium flux fluorescence; hits give low values; activity change, negative = inhibition, % at 10 µM; 1,000 compounds, 15% hits; AID 493026;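 active means activity change at least 3 SD of negative controls below their mean in both duplicate wells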;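 further: CHO cells stably transfected with KCNQ1 and depolarized by potassium stimulus; peak minus minimum fluorescence over baseline after thallium addition; 0% = vehicle negative control and -100% = blank without thallium stimulus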
CHO parental ctr: activity in parental CHO cells lacking KCNQ2 | shares compounds with KCNQ2 inh | activity change, % at 10 µM | thallium flux counter-screen; hits give low values | 1,000 compounds, 14% hits;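 further: 0% = vehicle negative controls with stimulus buffer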
KCNQ2 patch conf: blocks rat KCNQ2 current in automated patch clamp | shares compounds with KCNQ2 inh | KCNQ2-expressing cells | calls only at 10 µM | 550 compounds, 49% hits | AID 588531
* marks the source's active call; other numbers are inactive results; i = inactive; . = not tested or not shown; + = active, no number. Only some compounds are listed: those with a hit (about 1.6% of all), similar ones and a draw of the others. Unless noted, how the calls were made is not given here.

SMILES | KCNQ2 inh | KCNQ2 pot | KCNQ2 block conf | KCNQ1 spec | CHO parental ctr | others
OCC[C@@H]1C[C@H](O)[C@@H](O)[C@]2(CCCO2)O1 | i | 0.42 | . | . | .
Cc1cccc(C)c1OCC(O)CN(Cc1ccccc1O)C1CCCCC1 (configuration not stated) | -8.4* | -8.4 | -41%* | -43%* | -36%* | KCNQ2 patch conf=+
Cc1c(C(=O)O)cccc1-c1ccc(C=O)o1 | i | . | . | . | .
Cn1cc(/C=C(\NC(=O)c2ccccc2Cl)C(=O)NCCCn2ccnc2)c2ccccc21 | i | 0.21 | . | . | .
CCOc1ccc(NC(=O)C2CC3CCC2C3)cc1 (configuration not stated) | i | 0.07 | . | . | .
Cc1ccc2cc(C(c3nnnn3C3CCCC3)N3CCOCC3)c(=O)[nH]c2c1C (configuration not stated) | -9.5* | -9.5 | i | i | i
CCOC1OC(=O)C(Cl)=C1Nc1cc(C)ccc1C (configuration not stated) | i | . | . | . | .
COc1ccccc1CNC(=O)COC(=O)C1CCN(c2ccc(C(F)(F)F)cn2)CC1 | -6.8* | -6.8 | i | i | i
Cc1ccc(C(=O)NCC(c2ccco2)N2CCc3ccccc3C2)cc1 (configuration not stated) | -6.7* | -6.7 | i | i | i
CCOC(=O)N1CCN(S(=O)(=O)N2CCCC(C(=O)NCCc3ccc(OC)c(OC)c3)C2)CC1 (configuration not stated) | i | . | . | . | .
Clc1cccc(Cl)c1CO/N=C/c1c(-c2ccccc2)nc2n1CCS2 | -8.5* | -8.5 | i | i | i
O=C(Nc1ccc(OCc2ccccc2)cc1)c1ccccc1 | i | . | . | . | .
CC(=O)NCCCC(=O)NN1C(=S)N(Cc2ccccc2)C(=O)C1CC(=O)Nc1cccc(C)c1 (configuration not stated) | i | 1.1 | . | . | .
CSc1nsc(SCC(=O)Nc2ccc(F)cc2F)n1 | i | . | . | . | .
COc1cc(-c2nc3ccccn3c2NCc2ccccc2)ccc1SC1CCCCC1 | -8.7* | -8.7 | i | i | i
COC(=O)CCCC1=CC2=C(c3ccccc3)C(=O)C(C)(OC(=O)C3CCCC3)C(=O)C2=CN1CCc1c[nH]c2ccccc12 (configuration not stated) | i | 0.34 | . | . | .
CCOC(=O)N1CCc2c(sc3c2c(=O)n(Cc2ccccc2)c(=O)n3Cc2ccc(C)cc2)C1 | -7.7* | -7.7 | i | i | i
O=C(COc1ccc(F)cc1Cl)Nc1ccccc1C(=O)N1CCCCC1 | -8.6* | -8.6 | -22%* | i | i | KCNQ2 patch conf=+
CCN(CC)CCC(C)OC(=O)c1ccc(O)cc1O (configuration not stated) | i | . | . | . | .
CC(C)C(NC(=O)CN(c1ccc2c(c1)OCCO2)S(=O)(=O)c1ccccc1)C(C)C | i | . | . | . | .
CN(Cc1ccsc1)C(=O)CCc1nnc(CCCc2ccccc2)o1 | i | . | . | . | .
Cc1ccc(NC(=O)c2cc(C)nc3ccccc23)c(Br)c1 | -6.7* | -6.7 | i | i | i
Cn1c(=O)c2c(SCC(=O)Nc3nccs3)nc(C3CC3)nc2n(C)c1=O | i | 0.34 | . | . | .
C[C@H](NC(=O)c1nc[nH]c1C(=O)N1CCNCC1)C(=O)OC(C)(C)C | i | 0.22 | . | . | .
Fc1ccc(C(c2nnnn2C2CCCC2)N(Cc2ccco2)CC2CCCO2)cc1 (configuration not stated) | i | . | . | . | .
SMILES | KCNQ2 inh | KCNQ2 pot | KCNQ2 block conf | KCNQ1 spec | CHO parental ctr | others
O=C(c1ccc2ccccc2c1)N1CCCCC1 | i | 0.86 | . | . | .
O=C1CCCN1CC(=O)N1CCCC(N2CCN(c3cccc(Cl)c3)CC2)C1 (configuration not stated) | i | 0.05 | . | . | .
O=C(c1ccccc1)c1nc2ccccc2n(CCCn2c(=O)c(C(=O)c3ccccc3)nc3ccccc32)c1=O | -9* | -9 | i | i | i
COc1ccc2oc(C(=O)OCC(=O)NCCc3ccccc3)c(C)c2c1 | i | 0.22 | . | . | .
COc1ccc(S(=O)(=O)Cc2ccc(C(=O)NC3CCCCCC3)o2)cc1 | i | . | . | . | .
Cc1ccc(S(=O)(=O)N(C)C)cc1NC(=O)COC(=O)Cc1ccccc1F | i | 0.54 | . | . | .
O=C(NCCCN1CCN(c2ccc(F)cc2)CC1)NC12CC3CC(CC(C3)C1)C2 | -8.2* | -8.2 | i | i | i
Cc1cccnc1Nc1nc(-c2ccccn2)cs1 | i | 1.9 | . | . | .
COC(=O)[C@@]1(Cc2ccc(F)cc2)[C@H]2c3cc(C(=O)N4CCCC4)n(CCCNc4ncc(C(F)(F)F)cc4Cl)c3C[C@H]2CN1C(=O)c1ccccc1 | i | . | . | . | .
Clc1nnc(N/N=C/c2ccccc2)c2ccccc12 | i | 0.13 | . | . | .
OCCCc1nc2ccccc2[nH]1 | i | 1.2 | . | . | .
Cc1ccc2c(c1)sc(-c1ccc(N(C)C)cc1)[n+]2C | i | . | . | . | .
CN(CC(=O)Nc1ccc([N+](=O)[O-])cc1Br)Cc1c(F)cccc1Cl | -11* | -11 | i | i | i
N#Cc1cc(-c2ccccc2)cnc1Sc1ccc(Cl)cc1 | -6.8* | -6.8 | i | i | i
O=C(NCCc1ccccc1)c1oc2ccccc2c1COc1ccccc1 | -9* | -9 | -24%* | i | i | KCNQ2 patch conf=i
COc1ccc(CNCc2cccc(Cl)c2)cc1 | i | 0.35 | . | . | .
COc1ccc(S(=O)(=O)n2cccc2)cc1 | i | . | . | . | .
CC1CCN(C(=O)N2c3ccccc3Sc3ccccc32)CC1 | i | . | . | . | .
O=C1CC(N2CCN(C3CC(=O)N(CCc4ccccc4)C3=O)CC2)C(=O)N1CCc1ccccc1 (configuration not stated) | i | 0.42 | . | . | .
COc1ccccc1CNC(=O)CN1C(=O)C(C)N(c2ccc(C)cc2)C1=O (configuration not stated) | -7.5* | -7.5 | i | i | i
Cc1cccc(N2CCN(C(=O)c3ccc(N4CCCC4=O)cc3)CC2C)c1 (configuration not stated) | i | 2.3 | . | . | .
COC(=O)c1c(NC(=O)Cc2cccs2)sc2c1CCCC2 | -8.4* | -8.4 | -30%* | i | i | KCNQ2 patch conf=i
CN(C)c1ccc(NC(=O)C2CCCN(S(=O)(=O)c3ccccc3)C2)cc1 (configuration not stated) | i | . | . | . | .
CN1CCN(C2Cc3ccccc3Sc3cc(C(F)(F)F)ccc32)CC1 (configuration not stated) | -7.4* | -7.4 | -39%* | -38%* | -30%* | KCNQ2 patch conf=i
Cc1ccc2nc(-c3ccccc3)cc(C(=O)N3CCc4ccccc4C3)c2c1 | -8.3* | -8.3 | i | i | i
COc1cc(NS(=O)(=O)c2ccc3c(c2)oc(=O)n3C)cc(OC)c1OC | i | . | . | . | .
O=C(Nc1ccc(N2CCOCC2)cc1N1CCOCC1)c1ncoc1-c1cccc(F)c1 | i | . | . | . | .
COc1ccc(CO[C@@H]2O[C@H](CO)[C@@H](O)[C@H](O)[C@H]2NC(C)=O)cc1OC | i | . | . | . | .

Compound activity as filed in PubChem.
